Laboratory results reported in the supplement of paper PMC12532568.
Where a name gives a salt, the structure may show the parent alone.

The compounds below were run on Danio rerio larvae Tg(actc1b:ZsGreen-LC3), 3 dpf (assay: LC3 puncta relative area vs vehicle, with NH4Cl (autophagic flux) (log2 fold change); higher = more autophagy). Details: 10 µM; treatment time 16 h; NH4Cl: + 100 mM, 4 h.
Method: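 Transgenic Tg(actc1b:ZsGreen-map1lc3) zebrafish larvae (2 dpf) were treated for 16 h with Tocris library compounds at 10 µM (n = 12 larvae per compound). Skeletal-muscle LC3 puncta area relative to body area was measured by high-content confocal imaging before and after 4 h of 100 mM NH4Cl (autophagic flux), normalised to vehicle (DMSO), and reported as log2 fold change.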

| SMILES | LC3 puncta (log2) |
| --- | --- |
| O=[N+]([O-])c1cc2nc(O)c(O)nc2cc1[N+](=O)[O-] | 0.11 |
| COc1ccccc1N1CCN(CCCCN2C(=O)c3ccccc3C2=O)CC1 [NAN-190 hydrobromide] | 0.496 |
| O=C(O)C=C1CCCc2ccccc2C1O (stereo not given) | -0.285 |
| C=C1C(=O)O[C@H]2[C@H]1CC/C(C)=C/CC[C@@]1(C)O[C@@H]21 [Parthenolide] | 0.46 |
| COc1ccc([C@@H]2Sc3ccccc3N(CCN(C)C)C(=O)[C@@H]2OC(C)=O)cc1 [Diltiazem hydrochloride] | 0.194 |
| COc1cc(N)c(Cl)cc1C(=O)OCCCN1CCCCC1 | 0.449 |
| NC(=O)Nc1sc(-c2ccc(F)cc2)cc1C(N)=O | 0.588 |
| c1ccc(N2CCN(CCCOc3ccc4c(c3)OCO4)CC2)cc1 [BP 554 maleate] | 0.422 |
| CC(N)(Cc1ccc(O)c(O)c1)C(=O)O (stereo not given) | 0.209 |
| O=C(O)c1cc(O)c2ccc(Cl)cc2n1 [7-Chlorokynurenic acid] | 0.316 |
| COc1cc2nc(N3CCN(C(=O)c4ccco4)CC3)nc(N)c2cc1OC [Prazosin hydrochloride] | 0.478 |
| O=C1CC2(CCCC2)CC(=O)N1CCNCC1COc2ccccc2O1 (stereo not given) | 0.515 |
| CC(C)NC[C@H](O)COc1cccc2ccccc12 [(S)-(-)-Propranolol hydrochloride] | 1.09 |
| CNCCCCOc1ccccc1Cc1ccccc1 [Bifemelane] | 0.532 |
| CC(=O)N[C@@H](Cc1c[nH]c2ccccc12)C(=O)OCc1cc(C(F)(F)F)cc(C(F)(F)F)c1 | 0.108 |
| CCCCOc1cc(CC2CNC(=O)N2)ccc1OC (stereo not given) | 0.0673 |
| CC(CCCCC(=O)Nc1ccc(C(F)(F)F)cc1)NCCc1cnc[nH]1 (stereo not given) [HTMT dimaleate] | 0.469 |
| CCN(CC)CCOCCOC(=O)C1(c2ccccc2)CCCC1 [Carbetapentane citrate] | 0.392 |
| Cc1ccc(/C(=C\CN2CCCC2)c2ccccn2)cc1 [trans-Triprolidine hydrochloride] | -0.196 |
| NS(=O)(=O)c1cc2c(cc1Cl)NC(C1CC3C=CC1C3)NS2(=O)=O (stereo not given) [Cyclothiazide] | 0.416 |

| SMILES | LC3 puncta (log2) |
| --- | --- |
| CCCCCCN(CCCCCC)C(=O)Cc1c(-c2ccc(F)cc2)[nH]c2ccccc12 | 0.295 |
| CC#CCOC(=O)C1=CCCN(C)C1 [Arecaidine but-2-ynyl ester tosylate] | 0.452 |
| O=C(NCCCN1CCCCCC1)C(c1ccccc1)C1CCCCC1 (stereo not given) | -0.114 |
| CC(CCc1ccc(O)cc1)NCCc1ccc(O)c(O)c1 (stereo not given) [Dobutamine hydrochloride] | 0.472 |
| N[C@@H](C(=O)O)c1ccc(O)c(C(=O)O)c1 [(R)-3-Carboxy-4-hydroxyphenylglycine] | 0.421 |
| O=C(OCCN1CCOCC1)C1(c2ccccc2)CCCCC1 [PRE-084 hydrochloride] | 0.339 |
| COC(=O)C1=C(C)NC(C)=C(C(=O)OCCSc2ccccc2)C1C (stereo not given) | 0.664 |
| O=C(OCCN1CCCCC1)c1c[nH]c2ccccc12 | 0.6 |
| O=C(NCCN1CCCCC1)c1ccc(I)cc1 [N-[2-(Piperidinylamino)ethyl]-4-iodobenzamide] | 0.448 |
| CC(C)NCC(O)c1ccc2ccccc2c1 (stereo not given) [Pronethalol hydrochloride] | 0.862 |
| O=C(/C=C/c1ccc(O)c(O)c1)O[C@H](Cc1ccc(O)c(O)c1)C(=O)O [Rosmarinic acid] | 0.0251 |
| CSc1ccc2c(c1)C(N1CCN(C)CC1)Cc1ccccc1S2 (stereo not given) [Methiothepin maleate] | -0.129 |
| c1ccc2oc(C3=NCCN3)cc2c1 [2-BFI hydrochloride] | -0.32 |
| Nc1nc2ccc(OC(F)(F)F)cc2s1 [Riluzole] | 0.631 |
| Cc1ccc2c(c1)c1c3n2CCNC3CCC1 (stereo not given) [Pirlindole mesylate] | 0.527 |
| CNC(=O)c1cc2c(cn1)[nH]c1ccccc12 | 0.446 |
| N[C@H]1CCN(O)C1=O | 0.023 |
| CC1(C(=O)O)NCCc2cc(O)c(O)cc21 (stereo not given) [Salsolinol-1-carboxylic acid] | 0.429 |
| N[C@H](C(=O)O)c1ccc(C(=O)O)c(O)c1 [(S)-4-Carboxy-3-hydroxyphenylglycine] | -0.0785 |
| CCCC[C@@H](C=O)NC(=O)[C@H](CC(C)C)NC(=O)OCc1ccccc1 [Calpeptin] | 1.29 |
